# Where a name gives a salt, the structure may show the parent alone.
# Tested on: Haemophilus parainfluenzae
# Assay: growth AUC normalised to DMSO control (fraction of control); higher = less growth inhibition, active = hit call of the paper
# Details: 20 µM;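 active = AUC significantly below DMSO controls by Student t-fit with adjusted P under 0.01; inactive = not significantly reduced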
# Procedure, shortened: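 Hemin and NAD were added to the medium for Haemophilus parainfluenzae. All pathogens, after two anaerobic passages, were inoculated at a starting OD578 of 0.01 into pre-reduced mGAM plates with 20 μM compound and 1% DMSO under breathable seals, and OD578 was read hourly for 24 h in three biological replicates. AUC of each growth curve was obtained with the trapezoidal rule up to the exponential-to-stationary transition and normalised to DMSO controls from the same plate.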
row,Structure (SMILES),growth AUC normalised to DMSO control
1,CN(C)c1ccc(O)c2c1C[C@H]1C[C@H]3[C@H](N(C)C)C(=O)C(C(N)=O)=C(O)[C@@]3(O)C(=O)C1=C2O [Minocycline hydrochloride],0.0348 (active)
2,COC(=O)Nc1nc2ccc(SC(C)C)cc2[nH]1 [Methiazole],1.05 (inactive)
3,O=c1oc2ccccc2c(O)c1Cc1c(O)c2ccccc2oc1=O [Dicumarol],1.31 (inactive)
4,CC(=O)OCC(=O)[C@@]12OC(C)(C)O[C@@H]1C[C@H]1[C@@H]3C[C@H](F)C4=CC(=O)C=C[C@]4(C)[C@@]3(F)[C@@H](O)C[C@@]12C [Fluocinonide],0.999 (inactive)
5,C=CC[N@@+]12CC[C@@]34c5ccccc5N5/C=C6/[C@H]7C[C@H]8[C@@]9(CC[N@@+]8(CC=C)C/C7=C/CO)c7ccccc7N(/C=C(/[C@@H](C[C@@H]31)/C(=C\CO)C2)[C@H]54)[C@@H]69 [Alcuronium chloride],1 (inactive)
6,CCN(CC)CCNC(=O)COc1ccc(OC)cc1 [Mefexamide hydrochloride],0.985 (inactive)
7,CN(C)C(=O)C(CCN1CCC(O)(c2ccc(Cl)cc2)CC1)(c1ccccc1)c1ccccc1 [Loperamide hydrochloride],1 (inactive)
8,CCCOc1ccccc1-c1nc2[nH]nnc2c(=O)[nH]1 [Zaprinast],1.01 (inactive)
9,CCN(CC)CCCC(C)Nc1c2ccc(Cl)cc2nc2ccc(OC)cc12 (centres undefined) [Quinacrine dihydrochloride hydrate],0.879 (inactive)
10,CC(=O)OCC(=O)[C@@]12N=C(C)O[C@@H]1C[C@H]1[C@@H]3CCC4=CC(=O)C=C[C@]4(C)[C@H]3[C@@H](O)C[C@@]12C [Deflazacort],1.02 (inactive)
11,CC=C(C)C(=O)OC1C(OC(C)=O)C2(CO)C(O)CC3(C)C(=CCC4C5(C)CCC(OC6OC(C(=O)O)C(OC7OC(CO)C(O)C(O)C7O)C(O)C6OC6OC(CO)C(O)C(O)C6O)C(C)(CO)C5CCC43C)C2CC1(C)C (stereo not drawn) [Beta-Escin],1.01 (inactive)
12,N=C(N=C(N)N)N1CCOCC1 [Moroxidine hydrochloride],1 (inactive)
13,CC1(C)S[C@@H]2[C@H](NC(=O)[C@H](NC(=O)N3CCNC3=O)c3ccccc3)C(=O)N2[C@H]1C(=O)O [Azlocillin sodium salt],0.0396 (active)
14,CS(=O)(=O)Nc1ccc([N+](=O)[O-])cc1Oc1ccccc1 [Nimesulide],0.982 (inactive)
15,CCOC(=O)[C@H](CCc1ccccc1)N[C@@H](C)C(=O)N1CCC[C@H]1C(=O)O [Enalapril maleate],1.03 (inactive)
16,O=C(O[C@@H]1C[C@@H]2C[C@H]3C[C@H](C1)N2CC3=O)c1c[nH]c2ccccc12 [Dolasetron mesilate],1.06 (inactive)
17,O=C1C(CC[S+]([O-])c2ccccc2)C(=O)N(c2ccccc2)N1c1ccccc1 (centres undefined) [Sulfinpyrazone],1.02 (inactive)
18,COC(=O)Nc1nc2cc(C(=O)c3cccs3)ccc2[nH]1 [Nocodazole],1.03 (inactive)
19,NS(=O)(=O)c1cc2c(cc1C(F)(F)F)NCNS2(=O)=O [Hydroflumethiazide],0.991 (inactive)
20,CCCNC(=O)NS(=O)(=O)c1ccc(Cl)cc1 [Chlorpropamide],0.995 (inactive)

row,Structure (SMILES),growth AUC normalised to DMSO control
1,COc1ccc(NS(=O)(=O)c2ccc(N)cc2)nn1 [Sulfamethoxypyridazine],1.04 (inactive)
2,COc1ccccc1N1CCN(CCCNc2cc(=O)n(C)c(=O)n2C)CC1 [Urapidil hydrochloride],0.979 (inactive)
3,Oc1c(I)cc(Cl)c2cccnc12 [Clioquinol],1.03 (inactive)
4,CN(C)CCC=C1c2ccccc2COc2ccccc21 [Doxepin hydrochloride],0.972 (inactive)
5,CN(C)C(=N)NC(=N)N [Metformin hydrochloride],1.03 (inactive)
6,Cc1cc(C2CCCCC2)n(O)c(=O)c1 [Ciclopirox ethanolamine],0.905 (inactive)
7,CC(C)NCC(O)c1ccc(NS(C)(=O)=O)cc1 (centres undefined) [Sotalol hydrochloride],1 (inactive)
8,CCC(NC(C)C)C(O)c1ccc(O)c(O)c1 (centres undefined) [Isoetharine mesylate salt],1.01 (inactive)
9,CCn1cc(C(=O)O)c(=O)c2cnc(N3CCCC3)nc21 [Piromidic acid],1.03 (inactive)
10,CC(=O)OCC(=O)[C@@]1(O)CC[C@H]2[C@@H]3CCC4=CC(=O)CC[C@]4(C)[C@@]3(F)[C@@H](O)C[C@@]21C [Fludrocortisone acetate],1.02 (inactive)
11,CC/C(=C(/CC)c1ccc(O)cc1)c1ccc(O)cc1 [Diethylstilbestrol],1.01 (inactive)
12,Nc1ncnc2c1ncn2C1OC(COP(=O)(O)O)C(O)C1O (centres undefined) [Adenosine 5'-monophosphate monohydrate],0.982 (inactive)
13,Cn1cnc([N+](=O)[O-])c1Sc1ncnc2[nH]cnc12 [Azathioprine],1.11 (inactive)
14,NC(=O)c1cc[n+](CC2=C(C(=O)[O-])N3C(=O)[C@@H](NC(=O)[C@@H](c4ccccc4)S(=O)(=O)O)[C@H]3SC2)cc1 [Cefsulodin sodium salt],0.912 (inactive)
15,CC(=O)c1ccc(S(=O)(=O)NC(=O)NC2CCCCC2)cc1 [Acetohexamide],0.971 (inactive)
16,OCC(O)CN1CCN(c2ccccc2)CC1 (centres undefined) [Dropropizine],1.07 (inactive)
17,CS(=O)(=O)c1ccc(C2=C(c3ccccc3)C(=O)OC2)cc1 [Rofecoxib],0.964 (inactive)
18,CCCCOc1ccc(OCCCN2CCOCC2)cc1 [Pramoxine hydrochloride],0.936 (inactive)
19,CO[C@@]1(NC(=O)C2SC(=C(C(N)=O)C(=O)O)S2)C(=O)N2C(C(=O)O)=C(CSc3nnnn3C)CS[C@@H]21 (some centres undefined) [Cefotetan],0.0395 (active)

# Source: the supplement of paper PMC12350171
